Rows were chosen to be rich in hits. Some 8% of all compounds tested hit in one or more screens of this group.
HT1080 IDH1KD tx = HT-1080 IDH1 knockdown cell toxicity (counter line); HT-1080 IDH1 knockdown viability, ATP luminescence, 48 h; Potency, µM (highest dose often 46.1 µM), for inactives: at the top dose activity, negative = toxicity, most hits filed as cytotoxic; actives 2% (n = 360,000);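 note: 0% = DMSO wells and -100% = cell-free medium wells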
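Cytotoxicity counter-line: IDH1KD HT-1080, 48 h, CellTiter-Glo. Curves classed by r2, magnitude and activity.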
SW480 rerep = inducers of DNA re-replication in SW480 colon cancer cells; actives 1.8% (n = 340,000); Potency, µM (top dose mostly 46.1 µM), without a hit: at the top dose re-replication activation, hits mostly activators; SW480 DNA re-replication, Hoechst DNA content imaging, 48 h; note: % of control where 0% means no effect; nearly all actives have a fitted effect of over 55% in size
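Quantitative HTS format with DMSO vehicle controls; 48 hr drug incubation at 37 C, then 40 min Hoechst staining and scanning imager measurement at 405 nm excitation.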
KB-V1 cytotox = KB-V1 MDR subline cytotoxicity; KB-V1 MDR cells viability, CellTiter-Glo, 72 h; actives 3.4% (n = 400,000); Potency, µM (top dose mostly 46.1 µM), hits mostly cytotoxic; note: % is set by controls: 0 for no effect and ±100 for the full control effect; nearly all actives have a fitted effect of over 60% in size
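KB-V1, DMEM (no phenol red) + 10% FBS; cpd pin-transferred, titration series; 72 h, 37 degrees C; CellTiter-Glo, luminescence. Data normalized, curve-fit.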
MCF10A rerep = induces DNA re-replication in MCF 10a normal breast cells; AID 624296; MCF 10A DNA re-replication, Hoechst nuclear intensity, 48 h; actives 2.9% (n = 350,000); Potency, µM (titrated, usually from 46.1 µM), inactives show at the highest dose activity, positive = re-replication, actives largely listed as activators; note: % of control where 0% means no effect; nearly all actives have a fitted effect of over 50% in size
KB-3-1 cytotox = KB-3-1 parental cell cytotoxicity | KB-3-1 viability, CellTiter-Glo ATP luminescence, 72 h | Potency, µM (titrated, usually from 46.1 µM), actives largely listed as cytotoxic | actives 1.4% (n = 400,000) | AID 1347075; note: % is set by controls: 0 for no effect and ±100 for the full control effect; nearly all actives have a fitted effect of over 60% in size
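Viability of parental KB-3-1 cells, measured by CellTiter-Glo luminescence, followed a 72 h incubation at 37 °C with pinned compounds in phenol-red-free DMEM containing 10% FBS.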
HT1080-NT tox = kills 2HG-producing HT-1080-NT fibrosarcoma cells | HT-1080-NT fibrosarcoma viability, CellTiter-Glo ATP luminescence, 48 h | Potency, µM (series often up to 46.1 µM), without a hit: top-dose activity, negative = less viability, actives largely listed as cytotoxic | actives 1.6% (n = 360,000) | AID 686970;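 note: NT is the 2HG producing partner of a matched IDH1 knockdown line; 0% = DMSO-treated cells and -100% = media-only wells without cells; nearly all actives have a fitted effect of over 55% in size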
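Toxicity toward the 2HG-producing NT line was scored as %Activity, normalised to DMSO and no-cell wells, from CellTiter-Glo luminescence after 48 hours' treatment.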
* = called active by the depositor; [ ] = remark or other dose. Calls come from the whole dose curve; as a rule, active = well fitted curve in the direction sought with a large enough effect; inconclusive = small, poorly fitted or top-dose-only effect, or another doubt; inactive = no such curve, though single readings can be large; an effect the other way counts as inactive or inconclusive. Potency is the fitted concentration of half-maximal effect.

What do the screens show for `Cc1ccc(N/C(N)=N/c2nc(CSc3nnc(C)s3)cc(=O)[nH]2)c(C)c1`?
HT1080 IDH1KD tx: 4.1µM*; SW480 rerep: inconclusive; KB-V1 cytotox: inconclusive; MCF10A rerep: 5.8µM*; KB-3-1 cytotox: 2.3µM*; HT1080-NT tox: 2.6µM*

Results for COc1cc2c(C#CCCCO)c(-c3ccc(C#N)cc3)oc(=O)c2cc1OC ?
HT1080 IDH1KD tx: 0%; SW480 rerep: inconclusive; KB-V1 cytotox: inconclusive; MCF10A rerep: 6.5µM*; KB-3-1 cytotox: inactive; HT1080-NT tox: -12%

What do the screens show for `CCc1ccc(NC(=O)C(C)OC(=O)c2ccc(NS(=O)(=O)c3ccc(C)c([N+](=O)[O-])c3)cc2)cc1` (stereo not given)?
HT1080 IDH1KD tx: inconclusive; SW480 rerep: inconclusive; KB-V1 cytotox: inconclusive; MCF10A rerep: inconclusive; KB-3-1 cytotox: 23µM*; HT1080-NT tox: inconclusive

How did CC(C)Nc1nc2nonc2nc1Nc1ccccc1 do in these assays?
HT1080 IDH1KD tx: inconclusive; SW480 rerep: 108%; KB-V1 cytotox: inconclusive; MCF10A rerep: inconclusive; KB-3-1 cytotox: 18µM*; HT1080-NT tox: -19%

What do the screens show for `CNS(=O)(=O)c1cccc(C(=O)OCC(=O)c2c(N)n(C)c(=O)n(C)c2=O)c1`?
HT1080 IDH1KD tx: 8%; SW480 rerep: 5%; KB-V1 cytotox: inactive; MCF10A rerep: 0%; KB-3-1 cytotox: inactive; HT1080-NT tox: 1%

How did Cc1ccc(-c2nnc3ccc(SCC(=O)N4CCCc5ccccc54)nn23)cc1 do in these assays?
HT1080 IDH1KD tx: inconclusive; SW480 rerep: -8%; KB-V1 cytotox: 16µM*; MCF10A rerep: 4%; KB-3-1 cytotox: inactive; HT1080-NT tox: -24%

What do the screens show for `Cc1oc(-c2ccc(Cl)cc2)nc1CN1CCC(C(=O)NCCCN2CCCC(C)C2)CC1` (stereo not given)?
HT1080 IDH1KD tx: 16µM*; SW480 rerep: inconclusive; KB-V1 cytotox: inactive; MCF10A rerep: 2%; KB-3-1 cytotox: inconclusive; HT1080-NT tox: 13µM*

What do the screens show for `CCOC(=O)CNC(=O)C1CCCN(c2ncccn2)C1` (stereo not given)?
HT1080 IDH1KD tx: 4%; SW480 rerep: 0.26µM*; KB-V1 cytotox: inactive; MCF10A rerep: 17%; KB-3-1 cytotox: inactive; HT1080-NT tox: -7%

Results for COc1ccc(-c2cn3nc(N4CCCC(C(=O)NCc5ccccc5C)C4)sc3n2)cc1 (stereo not given) ?
KB-V1 cytotox: inactive; KB-3-1 cytotox: inactive

How did Cc1ccc(/C=C/C(=O)Nc2ccc([N+](=O)[O-])cc2)o1 do in these assays?
HT1080 IDH1KD tx: -18%; SW480 rerep: -9%; KB-V1 cytotox: inactive; MCF10A rerep: -3%; KB-3-1 cytotox: inactive; HT1080-NT tox: 1%

Results for O=C(/C=C/c1ccc2c(c1)OCO2)c1ccc(O)cc1O ?
HT1080 IDH1KD tx: -40%; SW480 rerep: inconclusive; KB-V1 cytotox: inactive; MCF10A rerep: inconclusive; KB-3-1 cytotox: inconclusive; HT1080-NT tox: -7%

How did Cc1cccc(-c2noc(CCC(=O)Nc3ccccc3)n2)c1 do in these assays?
HT1080 IDH1KD tx: -10%; SW480 rerep: -10%; KB-V1 cytotox: inactive; MCF10A rerep: -6%; KB-3-1 cytotox: inactive; HT1080-NT tox: -23%

What do the screens show for `COc1ccc(S(=O)(=O)Nc2cc3c4c(oc3c3ccccc23)CCCC4=O)cc1`?
HT1080 IDH1KD tx: 3.7µM*; SW480 rerep: inconclusive; KB-V1 cytotox: 5.2µM*; MCF10A rerep: inconclusive; KB-3-1 cytotox: 7.3µM*; HT1080-NT tox: inconclusive

Results for Cc1ccc(CNC(=O)CCCN2C(=O)COc3ccc(C)cc32)cc1 ?
KB-V1 cytotox: inactive; KB-3-1 cytotox: inactive

Results for CC(=O)[C@@H]1[C@@H](C(=O)c2ccc(F)cc2)[C@]2(C(=O)Nc3ccccc32)[C@H]2C=Cc3cc(F)ccc3N12 ?
HT1080 IDH1KD tx: -17%; SW480 rerep: inconclusive; KB-V1 cytotox: inactive; MCF10A rerep: 21µM*; KB-3-1 cytotox: inactive; HT1080-NT tox: inconclusive

What do the screens show for `CC(=O)CCC(=O)O`?
SW480 rerep: 7%; MCF10A rerep: 4%

What do the screens show for `COc1cc(C(=O)Nc2ccc3c(c2)C(=O)c2ccccc2C3=O)cc(OC)c1OC`?
HT1080 IDH1KD tx: 27%; SW480 rerep: -4%; KB-V1 cytotox: inactive; MCF10A rerep: -3%; KB-3-1 cytotox: inactive; HT1080-NT tox: 7%

What do the screens show for `CC(C)(C)OC(=O)NCc1ccc(CNC(=O)c2[nH]cnc2C(=O)NC2CCN(C(=O)OC(C)(C)C)CC2)cc1`?
HT1080 IDH1KD tx: -28%; SW480 rerep: -7%; KB-V1 cytotox: inactive; MCF10A rerep: 18µM*; KB-3-1 cytotox: inconclusive; HT1080-NT tox: -25%

Results for CCc1sc(C(=O)Nc2ccc(OC)c(S(=O)(=O)N3CCOCC3)c2)cc1C ?
HT1080 IDH1KD tx: -11%; SW480 rerep: -18%; KB-V1 cytotox: inactive; MCF10A rerep: 7%; KB-3-1 cytotox: inactive; HT1080-NT tox: -1%[9.24 µM]

What do the screens show for `Cc1ccc(C)c2[nH]c(=O)c(CN(Cc3ccco3)C(=O)Nc3ccccc3)cc12`?
HT1080 IDH1KD tx: -26%; SW480 rerep: -1%[9.22 µM]; KB-V1 cytotox: inactive; MCF10A rerep: 28%; KB-3-1 cytotox: inactive; HT1080-NT tox: -14%

How did C=CCn1c(NCCc2ccccc2)nc2c1c(=O)n(C)c(=O)n2C do in these assays?
HT1080 IDH1KD tx: inconclusive; SW480 rerep: 0%; KB-V1 cytotox: 9.2µM*; MCF10A rerep: 7%; KB-3-1 cytotox: inconclusive; HT1080-NT tox: -15%

What do the screens show for `C=C(C)COc1ccc(-c2nc(N)nc(C(F)(F)F)c2-c2ccc(OC)cc2)c(O)c1`?
HT1080 IDH1KD tx: inconclusive; SW480 rerep: 21µM*; KB-V1 cytotox: inactive; MCF10A rerep: 2.6µM*; KB-3-1 cytotox: inactive; HT1080-NT tox: inconclusive

Results for CCOC(=O)C1=C(C)N=c2sc(=Cc3ccc(OCC(=O)O)cc3)c(=O)n2C1c1ccc(Cl)cc1 (stereo not given) ?
HT1080 IDH1KD tx: -27%; KB-V1 cytotox: inactive; KB-3-1 cytotox: inactive; HT1080-NT tox: -23%

How did CS(=O)(=O)c1ccc([C@@H](O)[C@@H](COC(=O)CN)NC(=O)C(Cl)Cl)cc1 do in these assays?
SW480 rerep: -3%; MCF10A rerep: -1%

How did Cc1cccc(Cc2cnc(NC(=O)c3ccc(C)o3)s2)c1 do in these assays?
HT1080 IDH1KD tx: inconclusive; SW480 rerep: 6%; KB-V1 cytotox: inactive; MCF10A rerep: 2.6µM*; KB-3-1 cytotox: inconclusive; HT1080-NT tox: -4%

Results for CCN(CC)CCOC(=O)c1ccc(NC(=O)c2cn(-c3ccccc3)nc2-c2cccs2)cc1 ?
HT1080 IDH1KD tx: inconclusive; SW480 rerep: -8%; KB-V1 cytotox: inactive; MCF10A rerep: 21µM*; KB-3-1 cytotox: inactive; HT1080-NT tox: 21µM*

What do the screens show for `Cc1ccc(CN2CCN(C3CCN(C(=O)Nc4ccccc4C(F)(F)F)CC3)C(=O)C2=O)cc1`?
KB-V1 cytotox: inactive; KB-3-1 cytotox: inactive

Results for O=C(Nc1ccc(Br)cc1)C1CCN(S(=O)(=O)c2cccc3nsnc23)CC1 ?
KB-V1 cytotox: inactive; KB-3-1 cytotox: inactive

Assay outcomes: PubChem, National Center for Advancing Translational Sciences (NCATS)
